# Data published in PubChem BioAssay.
# Active and inactive are the calls of the source.
# Tests used:
# Albumin (Bos taurus) = Albumin (Bos taurus) (UniProt P02769); assay: compounds binding labelled BSA control protein – biochemical, small-molecule microarray, Alexa647 label, 635/667 nm fluorescence, artefact control for SMM control protein annotation, profiling panel (AID 1118); details: BSA-A647 binding, fluorescence 635 nm, higher = more signal;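 further: score merges 667 nm emission intensity and signal-to-noise per printed compound spot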
# [1] = probe aXIP binding to arrayed compounds – biochemical, NeuroSMM set, 635/667 nm fluorescence, primary screen (AID 1119); details: small-molecule microarray, higher = more signal, called active from +8 up or from −8 down;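 further: probe is the protein aXip251-270 applied at 1 µg/mL to compound-printed slides; binding of probe to printed compounds measured as 667 nm fluorescence plus signal to noise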
# [2] = probe aNOTCH3 binding on compound microarray – biochemical, small-molecule microarray, 635/667 nm fluorescence, primary screen (AID 1120); details: higher = more signal;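 further: probe is a biotin-tagged antibody raised against NOTCH3 rather than NOTCH3 protein; score merges spot fluorescence near 667 nm with spot signal to noise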
# [3] = probe aNOTCH2 binding on compound microarray – biochemical, small-molecule microarray, 635/667 nm fluorescence, primary screen (AID 1121); details: higher = more signal;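 further: score merges feature fluorescence read at 667 nm with its signal to noise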
# [4] = molecular target: Carbonic anhydrase 2 (Homo sapiens) (UniProt P00918); assay: compounds binding carbonic anhydrase 2 – biochemical, small-molecule microarray, Alexa647-labelled CAII, profiling panel (AID 1122); details: CAII-A647 binding fluorescence, higher = more signal
# [5] = COS7 lysate on small-molecule microarray, probe aHis, 635 nm (AID 1123); details: COS7 cell lysate, fluorescence, higher = more signal;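 further: z-score combines 667nm fluorescence intensity with signal-to-noise per printed compound spot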
# [6] = probe aLAP1 signal on lysate-treated microarray – cell lysate, small-molecule microarray, COS7 lysate, primary screen (AID 1124); details: probe aLAP1, fluorescence, higher = more signal;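 further: lysate comes from COS7 cells expressing LAP1 and is applied at 0.3 µg/mL; score merges spot fluorescence near 667 nm with signal-to-noise over triplicate slides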
# Sam68 (KHDRBS1) = assay: compounds binding KHDRBS1 protein – biochemical, small-molecule microarray, 635 nm fluorescence, primary screen (AID 1125); details: higher = more signal;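 further: score merges 667 nm channel intensity with signal to noise over triplicate slides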
# [7] = system: Chordin-like protein 2 (CHRDL2); assay: compounds binding chordin-like 2 – biochemical, small-molecule microarray, 635 nm fluorescence, primary screen (AID 1126); details: fluorescence 635 nm, higher = more signal;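 further: printed compound slides probed with Chrdl2 protein at 4 µg/mL for 1 h at 4 C; score merges 667 nm emission intensity with signal to noise over three replicate slides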
# [8] = molecular target: Concanavalin-A (Canavalia ensiformis) (UniProt P02866); assay: compounds binding concanavalin A lectin – biochemical, small-molecule microarray, Alexa647 label, 635 nm, artefact control for SMM control protein annotation, primary screen (AID 1127); details: ConA-A647 binding fluorescence, higher = more signal;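 further: z combines 667 nm emission intensity with signal-to-noise across three replicate slides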
# Sequence of Concanavalin-A (Canavalia ensiformis) (P02866 whole entry, looked up): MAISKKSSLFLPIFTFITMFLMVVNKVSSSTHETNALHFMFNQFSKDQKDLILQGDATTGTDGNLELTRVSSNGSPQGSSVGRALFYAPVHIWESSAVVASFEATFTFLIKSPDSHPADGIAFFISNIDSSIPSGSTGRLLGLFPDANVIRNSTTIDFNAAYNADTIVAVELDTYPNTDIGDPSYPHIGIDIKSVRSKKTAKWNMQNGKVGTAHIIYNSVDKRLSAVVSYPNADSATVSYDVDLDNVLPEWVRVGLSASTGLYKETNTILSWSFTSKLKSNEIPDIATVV
# Sequence of Albumin (Bos taurus) (P02769 whole entry, looked up): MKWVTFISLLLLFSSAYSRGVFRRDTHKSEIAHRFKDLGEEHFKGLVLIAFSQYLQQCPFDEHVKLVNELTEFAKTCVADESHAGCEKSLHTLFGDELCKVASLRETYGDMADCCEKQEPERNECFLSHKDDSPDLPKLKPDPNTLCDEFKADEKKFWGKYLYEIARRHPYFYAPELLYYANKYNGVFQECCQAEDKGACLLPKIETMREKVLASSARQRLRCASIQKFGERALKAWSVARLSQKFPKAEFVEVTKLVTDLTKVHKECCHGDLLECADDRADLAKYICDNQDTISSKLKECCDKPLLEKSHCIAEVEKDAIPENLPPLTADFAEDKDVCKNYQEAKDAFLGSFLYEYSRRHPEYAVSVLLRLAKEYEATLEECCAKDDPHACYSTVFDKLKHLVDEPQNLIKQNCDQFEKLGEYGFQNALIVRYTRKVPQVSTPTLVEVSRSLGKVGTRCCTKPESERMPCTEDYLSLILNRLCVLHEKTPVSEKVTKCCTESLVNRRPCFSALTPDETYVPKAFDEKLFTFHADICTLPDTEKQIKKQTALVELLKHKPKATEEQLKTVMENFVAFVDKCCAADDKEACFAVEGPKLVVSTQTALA
SMILES,composite z-score (Albumin (Bos taurus)),composite Z-score [1],composite z-score [2],composite z-score [3],composite z-score [4],composite z-score [5],composite z-score [6],composite z-score (Sam68 (KHDRBS1)),composite z-score [7],composite z-score [8]
COc1ccc([Si](C)(C)[C@H]2[C@H](CC(=O)N3CCC[C@H]3CO)O[C@@]3(C(=O)N(C)c4c(Br)cc(C)cc43)[C@@H]2C)cc1,0.824,3.93 (inactive),0.189,0.503,0.81,2.52,0.548,1.3,1.38,1.19
COc1ccc(C(=O)Nc2cccc(CN3C(=O)[C@]4(O[C@H](CC(=O)N(CCO)Cc5ccccc5)[C@@H]([Si](C)(C)c5ccc(OC)cc5)[C@@H]4C)c4ccccc43)c2)cc1,-0.211,0.264 (inactive),0.0141,-0.046,0.325,1.51,-0.0351,0.775,0.972,0.762
[N-]=[N+]=Nc1ccccc1C[C@]1(C(=O)N2CCCCC2)N=C(c2ccc(OCCCO)cc2)O[C@H]1c1ccccc1,0.737,-0.399 (inactive),0.196,0.179,0.708,1.52,0.121,1.31,-0.249,1.18
C=CC[C@]1(C(=O)NCC(O)CO)N=C(c2ccc(OCCCO)cc2)O[C@H]1c1ccccc1CN=[N+]=[N-] (stereo not given in full),0.0838,0.58 (inactive),-0.0362,-0.0357,0.522,3.12,0.988,0.605,-1.33,0.148
CN(C)CCCC[C@@H]1NC(=O)[C@H]2C[C@@H](C(=O)NCCCCCCNC(=O)CS)[C@@H](c3cccc(OCCO)c3)N2C1=O,0.105,0.333 (inactive),-0.195,-0.105,0.249,1.01,0.586,0.378,-0.0352,0.847
CCOC(=O)C[C@H]1[C@H](OC(=O)c2ccc(-c3ccccc3)cc2)[C@@H](NC(=O)c2ccc(-c3ccccc3)cc2)c2cc(OCCCO)ccc2N1C(=O)c1ccccc1,0.771,0.884 (inactive),0.0916,-0.129,0.277,0.895,0.331,1.32,-0.0105,1.06
COCCOC(=O)N1C(=O)[C@@]2(c3cc(C#CCNC(N)=O)ccc31)[C@H](c1ccccc1OCCO)N1[C@H](c3ccccc3)[C@H](c3ccccc3)OC(=O)[C@H]1[C@@H]2C(=O)N1CCCCCCC1,0.0576,0.627 (inactive),0.0556,-0.121,0.447,0.75,1.41,1.32,0.354,1.12
O=C(c1ccccc1)N1Cc2ccccc2C[C@@]2(N=C(c3ccc(OCCCO)cc3)O[C@H]2c2ccccc2)C1=O,-0.106,1.71 (inactive),0.0193,-0.0876,0.588,2.43,0.548,1.3,0.639,1.05
O=C1C2C=CC(C(O)C3CC=CCC3)N(Nc3ccc([N+](=O)[O-])cc3)C2C(=O)N1c1ccccc1 (stereo not given),0.82,0.626 (inactive),0.749,0.326,0.693,2.5,1.21,1.33,0.729,1.07
COC(=O)[C@@]1(Cc2ccc(F)cc2)[C@H]2c3cc(C(=O)N(C)C)n(Cc4ccsc4Br)c3C[C@H]2CN1C(=O)c1ccccc1,0.745,-0.857 (inactive),1.88,1.08,0.938,2.95,1.65,0.0161,-0.0576,1.13
CCOC(=O)C=C1C[C@@H](c2cccc([N+](=O)[O-])c2)O[C@@H](c2cccc([N+](=O)[O-])c2)O1,0.817,0.636 (inactive),0.13,-0.125,0.425,2.07,0.863,1.32,0.338,1.1
COC(=O)[C@@]1(Cc2ccc(OC)cc2)[C@H]2c3cc(C(=O)N(C)C)n(Cc4c(CO)[nH]cc(C)c4=O)c3C[C@H]2CN1C(=O)c1ccccc1,0.302,0.0713 (inactive),0.23,0.484,0.876,2.97,0.221,0.55,-0.31,0.554
C=C(CC1([C@@H](NP(=O)(c2ccccc2)c2ccccc2)[C@H]2C[C@@H]2CCCC)CC1)c1cccc(OC)c1,0.615,0.107 (inactive),0.222,0.119,0.334,1.86,-0.151,-0.176,-1.06,0.506
O=C1NC(=O)C2C1C=CC(C(O)C(c1ccccc1)c1ccccc1)N2Nc1ccccn1 (stereo not given),0.26,-0.212 (inactive),0.15,0.256,0.809,0.899,0.754,-0.0644,0.691,-0.516
COc1ccc(CCNC(=O)[C@@]2(C)c3ccccc3C(=O)N(Cc3ccc(OC(F)(F)F)cc3)[C@H]2c2ccc(CO)cc2)cc1,-0.146,0.431 (inactive),-0.104,-0.163,0.611,1.37,0.687,1.3,0.309,0.781
O=C1O[C@H](c2ccccc2)[C@H](c2ccccc2)N2[C@H]1[C@@H](C(=O)N1CCN(c3ncccn3)CC1)[C@]1(C(=O)Nc3ccc(C#CC4(O)CCCCCC4)cc31)[C@H]2c1ccc(O)cc1,0.605,-0.019 (inactive),0.0556,-0.162,0.673,1.28,0.329,1.31,-0.0362,0.946
C=CCNC(=O)[C@H]1[C@@H]2C(=O)O[C@@H](c3ccccc3)[C@@H](c3ccccc3)N2[C@@H](c2ccc(OCCO)cc2)[C@]12C(=O)Nc1ccc(C#Cc3ccc(OC)cc3)cc12,0.404,0.637 (inactive),0.146,0.0805,0.386,2.34,0.315,1.3,0.581,1.18
